Experimental data from PubChem BioAssay (EPA / NIEHS).
Some compounds were tested as several samples or in several runs, with calls that do not always agree. Activity calls are given as the source filed them. The calls were made as follows: active = hit-call score of the fitted dose curve at least 0.9, where 1 is the maximum; inactive = score below 0.9.

Assays:
[1] = read-out: Macrophage colony-stimulating factor (MCSF), CSF1 (gene 1435); assay: BSK_hDFCGF_MCSF: BioMAP Diversity Plus: hDFCGF Assay for Macrophage colony-stimulating factor (MCSF) Biomarker Activity (AID 2283060); conditions: primary human foreskin fibroblasts; actives raise or lower the signal
Summary of the method: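 Human foreskin fibroblast primary cultures; M-CSF measured by ELISA 24 hours after chemical dosing. Bidirectional fitting relative to DMSO, with overt cytotoxicity tracked by parallel SRB total-protein staining (0.1% SRB, 10% TCA fixation, 560 nm).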

[2] = BSK_hDFCGF_SRB: Viability Assessment in the BioMAP Diversity Plus: hDFCGF Assay (AID 2283061); conditions: primary human foreskin fibroblasts;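 also: cells exposed to compound for 24 h before the read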
Summary of the method: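 Human foreskin fibroblasts in 96-well plates were treated 24 h. Total protein was measured by 0.1% SRB staining after 10% TCA fixation, read at 560 nm. Data were fitted bidirectionally against DMSO.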

[3] = read-out: TIMP metallopeptidase inhibitor 1 (TIMP1), TIMP1 (gene 7076); assay: BSK_hDFCGF_TIMP1: BioMAP Diversity Plus: hDFCGF Assay for TIMP metallopeptidase inhibitor 1 (TIMP1) Biomarker Activity (AID 2283062); conditions: primary human foreskin fibroblasts; actives raise or lower the signal
Summary of the method: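 Human foreskin fibroblast primary cultures dosed for 24 h; secreted/surface TIMP-1 quantified by ELISA. Bidirectional curve fitting against DMSO baseline; cytotoxicity tracked in parallel cultures by SRB total-protein staining.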

[4] = read-out: Matrix Metallopeptidase 1 (MMP1), MMP1 (gene 4312); assay: BSK_hDFCGF_MMP1: BioMAP Diversity Plus: hDFCGF Assay for Matrix Metallopeptidase 1 (MMP1) Biomarker Activity (AID 2283064); conditions: primary human foreskin fibroblasts; actives raise or lower the signal
Summary of the method: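 hDFCGF primary fibroblasts (human foreskin); chemical added; 24 h; MMP1 by ELISA; bidirectional fit vs DMSO.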

[5] = read-out: Vascular cell adhesion molecule 1 (VCAM1), VCAM1 (gene 7412); assay: BSK_hDFCGF_VCAM1: BioMAP Diversity Plus: hDFCGF Assay for Vascular cell adhesion molecule 1 (VCAM1) Biomarker Activity (AID 2283065); conditions: primary human foreskin fibroblasts; actives raise or lower the signal;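 as to AC50: VCAM-1 protein level quantified by ELISA after 24 h chemical exposure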
Summary of the method: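 Human foreskin fibroblast primary cells dosed with chemical, VCAM-1 measured by ELISA at 24 h. Bidirectional curve fitting relative to DMSO as negative control/baseline.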

[6] = read-out: Plasminogen activator inhibitor-1 (PAI1), SERPINE1 (gene 5054); assay: BSK_hDFCGF_PAI1: BioMAP Diversity Plus: hDFCGF Assay for Plasminogen activator inhibitor-1 (PAI1) Biomarker Activity (AID 2283066); conditions: primary human foreskin fibroblasts; actives raise or lower the signal
Summary of the method: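 Human foreskin fibroblast primary cells, 24 h chemical exposure; PAI-1 measured by ELISA. Bidirectional fitting relative to DMSO; parallel cultures stained with SRB for total protein to flag overt cytotoxicity.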

[7] = read-out: Intercellular Adhesion Molecule 1 (ICAM1), ICAM1 (gene 3383); assay: BSK_KF3CT_ICAM1: BioMAP Diversity Plus: KF3CT Assay for Intercellular Adhesion Molecule 1 (ICAM1) Biomarker Activity (AID 2283067); conditions: primary human keratinocytes with fibroblasts; actives raise or lower the signal
Summary of the method: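 Human keratinocyte–foreskin fibroblast co-culture was treated for 24 h. Cell-surface ICAM-1 was quantified by ELISA, fitted bidirectionally relative to DMSO. Cytotoxicity was checked in parallel cultures by SRB total-protein staining.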

[8] = read-out: Interferon-gamma inducible Protein 10 (IP10), CXCL10 (gene 3627); assay: BSK_KF3CT_IP10: BioMAP Diversity Plus: KF3CT Assay for Interferon-gamma inducible Protein 10 (IP10) Biomarker Activity (AID 2283068); conditions: primary human keratinocytes with fibroblasts; actives raise or lower the signal
Summary of the method: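 KF3CT co-culture (keratinocytes + foreskin fibroblasts), 24 h compound, IP-10 by ELISA; bidirectional fit vs DMSO baseline.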

[9] = BSK_KF3CT_SRB: Viability Assessment in the BioMAP Diversity Plus: KF3CT Assay (AID 2283069); conditions: primary human keratinocytes with fibroblasts;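 also: total protein by sulforhodamine B staining as a cytotoxicity measure; read 24 h after compound addition; fitted for both signal gain and loss against DMSO baseline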
Summary of the method: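 Keratinocytes co-cultured with foreskin fibroblasts (human primary); chemical added, 24 h; fix 10% TCA, stain 0.1% SRB, A560. Bidirectional fit vs DMSO.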

[10] = read-out: Interleukin-1 alpha (IL1a), IL1A (gene 3552); assay: BSK_KF3CT_IL1a: BioMAP Diversity Plus: KF3CT Assay for Interleukin-1 alpha (IL1a) Biomarker Activity (AID 2283070); conditions: primary human keratinocytes with fibroblasts; actives raise or lower the signal
Summary of the method: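 Chemicals were dosed onto co-cultured human keratinocytes and foreskin fibroblasts, IL-1a was quantified by ELISA at 24 h, and activity was fitted in both directions relative to DMSO controls.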

[11] = read-out: TIMP metallopeptidase inhibitor 2 (TIMP2), TIMP2 (gene 7077); assay: BSK_KF3CT_TIMP2: BioMAP Diversity Plus: KF3CT Assay for TIMP metallopeptidase inhibitor 2 (TIMP2) Biomarker Activity (AID 2283071); conditions: primary human keratinocytes with fibroblasts; actives raise or lower the signal
Summary of the method: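 Co-culture of human primary keratinocytes and foreskin fibroblasts, measured 24 h after chemical dosing. TIMP-2 quantified by ELISA and fitted in both directions relative to DMSO. Cytotoxicity checked in parallel cultures by SRB total-protein staining.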

[12] = read-out: Transforming growth factor beta 1 (TGFb1), TGFB1 (gene 7040); assay: BSK_KF3CT_TGFb1: BioMAP Diversity Plus: KF3CT Assay for Transforming growth factor beta 1 (TGFb1) Biomarker Activity (AID 2283072); conditions: primary human keratinocytes with fibroblasts; actives raise or lower the signal
Summary of the method: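 Human keratinocyte/foreskin fibroblast co-culture; TGF-b1 measured by ELISA 24 h after dosing, fitted bidirectionally versus DMSO. Cytotoxicity checked in parallel cultures by total protein (SRB staining, 560 nm).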

[13] = read-out: C-C motif chemokine 2 (Homo sapiens) (UniProt P13500); assay: BSK_KF3CT_MCP1: BioMAP Diversity Plus: KF3CT Assay for Monocyte Chemoattractant Protein 1 (MCP1/CCL2) Biomarker Activity (AID 2283073); conditions: primary human keratinocytes with fibroblasts; actives raise or lower the signal
Summary of the method: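 Human keratinocyte–foreskin fibroblast co-culture; MCP-1 measured by ELISA 24 h after dosing. Bidirectional fit vs DMSO; cytotoxicity tracked by SRB total protein in parallel cultures.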

[14] = read-out: Matrix Metallopeptidase 9 (MMP9), MMP9 (gene 4318); assay: BSK_KF3CT_MMP9: BioMAP Diversity Plus: KF3CT Assay for Matrix Metallopeptidase 9 (MMP9) Biomarker Activity (AID 2283074); conditions: primary human keratinocytes with fibroblasts; actives raise or lower the signal;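 as to AC50: MMP9 protein level quantified by ELISA in the co-culture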
Summary of the method: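 Human keratinocyte/foreskin fibroblast co-culture; compound added; 24 h; MMP-9 by ELISA; bidirectional fit vs DMSO baseline.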

[15] = read-out: urokinase plasminogen activator (uPA), PLAU (gene 5328); assay: BSK_KF3CT_uPA: BioMAP Diversity Plus: KF3CT Assay for urokinase plasminogen activator (uPA) Biomarker Activity (AID 2283075); conditions: primary human keratinocytes with fibroblasts; actives raise or lower the signal
Summary of the method: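 ELISA readout of uPA, analyzed for signal gain or loss relative to DMSO, from a human primary keratinocyte–foreskin fibroblast co-culture measured 24 h after chemical treatment.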

[16] = read-out: CD40, CD40 (gene 958); assay: BSK_LPS_CD40: BioMAP Diversity Plus: LPS Assay for CD40 Biomarker Activity (AID 2283076); conditions: primary human HUVEC with PBMC; actives raise or lower the signal
Summary of the method: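 HUVEC plus PBMC co-culture stimulated with LPS; CD40 quantified by ELISA 24 h after compound dosing. Fitting was bidirectional relative to DMSO. SRB staining of parallel cultures flagged overt cytotoxicity.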

[17] = read-out: E-selectin (Homo sapiens) (UniProt P16581); assay: BSK_LPS_Eselectin: BioMAP Diversity Plus: LPS Assay for Eselectin Biomarker Activity (AID 2283077); conditions: primary human HUVEC with PBMC; actives raise or lower the signal
Summary of the method: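 Human umbilical vein endothelial cells co-cultured with PBMC under LPS stimulation; cell-surface E-selectin measured by ELISA 24 h after dosing. Change in either direction versus DMSO, with SRB total-protein staining in parallel cultures for cytotoxicity.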

[18] = read-out: Interleukin-8 (IL8), CXCL8 (gene 3576); assay: BSK_LPS_IL8: BioMAP Diversity Plus: LPS Assay for Interleukin-8 (IL8) Biomarker Activity (AID 2283078); conditions: primary human HUVEC with PBMC; actives raise or lower the signal
Summary of the method: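 Human umbilical vein endothelial cells co-cultured with PBMC, LPS-stimulated, exposed to compound for 24 h. IL-8 quantified by ELISA; fitted in both directions against DMSO, with SRB total-protein staining of parallel cultures for cytotoxicity.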

[19] = BSK_LPS_SRB: Viability Assessment in the BioMAP Diversity Plus: LPS Assay (AID 2283079); conditions: primary human HUVEC with PBMC;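 also: total protein by sulforhodamine B absorbance as a cytotoxicity measure; measured one day after compound addition; fitted in both directions against DMSO so loss or gain of signal counts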
Summary of the method: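 Co-culture of human umbilical vein endothelial cells and PBMC, read 24 h after dosing. Total protein by 0.1% SRB staining after 10% TCA fixation, absorbance at 560 nm; bidirectional fit against DMSO.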

[20] = read-out: Monokine induced gamma interferon (MIG), CXCL9 (gene 4283); assay: BSK_hDFCGF_MIG: BioMAP Diversity Plus: hDFCGF Assay for Monokine induced gamma interferon (MIG) Biomarker Activity (AID 2283063); conditions: primary human foreskin fibroblasts; actives raise or lower the signal
Summary of the method: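 MIG/CXCL9 measured by ELISA 24 h after dosing primary human skin fibroblasts. Activity fitted in both directions against DMSO controls. Cytotoxicity was checked in parallel cultures by SRB staining read at 560 nm.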

Measured: AC50

E-selectin (Homo sapiens), sequence (P16581 whole entry, looked up): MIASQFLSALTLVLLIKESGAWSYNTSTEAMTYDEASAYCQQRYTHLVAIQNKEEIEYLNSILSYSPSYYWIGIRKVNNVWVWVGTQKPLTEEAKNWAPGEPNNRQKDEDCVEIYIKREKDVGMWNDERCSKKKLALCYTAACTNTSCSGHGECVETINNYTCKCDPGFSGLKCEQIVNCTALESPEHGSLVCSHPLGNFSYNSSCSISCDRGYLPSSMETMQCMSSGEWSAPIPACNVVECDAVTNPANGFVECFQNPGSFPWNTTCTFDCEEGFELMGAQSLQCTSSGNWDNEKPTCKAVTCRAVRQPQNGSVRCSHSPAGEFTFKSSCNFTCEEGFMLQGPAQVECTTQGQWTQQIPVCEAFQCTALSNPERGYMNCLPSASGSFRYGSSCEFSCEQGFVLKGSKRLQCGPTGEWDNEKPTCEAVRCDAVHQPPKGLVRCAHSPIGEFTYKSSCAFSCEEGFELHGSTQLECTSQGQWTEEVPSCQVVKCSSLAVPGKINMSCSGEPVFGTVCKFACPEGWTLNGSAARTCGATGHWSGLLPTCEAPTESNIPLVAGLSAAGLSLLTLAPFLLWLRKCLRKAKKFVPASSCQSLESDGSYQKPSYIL

CC(C)CCCCCOC(=O)CS
active: [6] 9.15 µM
not listed: [20]
inactive: all other assays above

O=C1CCCCCCCCCCC1
not listed: [20]
inactive: all other assays above

Nc1nc(N)nc(-c2ccccc2)n1
not listed: [12]
inactive: all other assays above

CCc1cccc(C)c1N(C(=O)CS(=O)(=O)O)C(C)COC (configuration not stated)
not listed: [1]
inactive: all other assays above

CC1=CC=C(C(C)C)CC1
not listed: [20]
inactive: all other assays above

O=C(Oc1ccccc1)c1ccccc1C(=O)Oc1ccccc1
active: [6] 20 µM
not listed: [20]
inactive: all other assays above

CC/C=C\C/C=C\C/C=C\CCCCCCCC(=O)OC
active: [2] 6.53 µM | [3] 10.7 µM | [20] 11.1 µM | [4] 12.3 µM | [5] 8.22 µM | [6] 6.64 µM | [7] 12.3 µM | [8] 20 µM | [9] 20 µM | [10] 12.2 µM | [11] 7.17 µM | [12] 6.41 µM | [13] 5.29 µM | [14] 12.2 µM | [15] 20 µM | [16] 20 µM | [17] 30.1 µM | [18] 29 µM | [19] 27.8 µM

CCNc1nc(NC(C)(C)C)nc(OC)n1
not listed: [20]
inactive: all other assays above

CC(CCC(=O)O)(c1ccc(O)cc1)c1ccc(O)cc1
not listed: [12] | [20]
inactive: all other assays above

COc1ccc(C(=O)c2ccccc2)c(O)c1
active: [14] 20 µM
not listed: [20]
inactive: all other assays above

CC(C)c1cccc(C(C)C)c1N
not listed: [1]
inactive: all other assays above

Fc1ccc(Br)cc1
not listed: [20]
inactive: all other assays above

c1ccc2c(c1)[nH]c1ccccc12
active: [18] 0.017 µM
inactive: [2] | [3] | [20] | [4] | [5] | [6] | [7] | [8] | [9] | [10] | [11] | [12] | [13] | [14] | [15] | [16] | [17] | [18] | [19]
